Results filed as inconclusive are left out. A call without a number means that no potency is given here. The source made the active and inactive calls. Calls come from the whole dose curve; as a rule, active = well fitted activation curve with a large enough effect in the repeat runs; inconclusive = weak or mixed curves; inactive = flat fitted curve, though single readings scatter.
Each compound was assayed against Nuclear receptor subfamily 1 group I member 2 (Homo sapiens) (UniProt O75469) (assay: Human pregnane X receptor (PXR) activation by small molecules, qHTS assay (AID 1346985; note: nearly all actives have a fitted effect of over 40% in size)). Settings: DPX-2 HepG2 CYP3A4-luciferase, 24 h; series mostly up to 38.3 µM.
Text: National Center for Advancing Translational Sciences [NCATS]
NIH Chemical Genomics Center [NCGC]
U.S. Environmental Protection Agency [EPA]
National Institutes of Environmental Health Sciences [NIEHS]
National Toxicology Program [NTP]
The Pregnane X receptor (PXR), a ligand activated nuclear receptor plays a critical role in the regulation of genes involved in drug metabolism and transporters. Activation of PXR may be involved in the unwanted adverse drug-drug interactions. […] Therefore, identification of compounds with the potential for PXR activation can be of importance in improving the efficacy of drugs with less toxicity and avoiding drug-drug interactions.
DPX-2 (Puracyp, Inc.) cell lines, used for screening against human PXR activation has HepG2 cells co-transfected with a PXR response element and a luciferase construct containing CYP3A4 promoter. Increase in luciferase activity can be used to identify the compounds that activate the PXR pathway.
DPX-2 cells were dispensed at 2,000 cells per well in 5uL of assay medium into white, solid-bottom 1536-well plates using a Multidrop Combi dispenser (Thermo Scientific). The assay plates were incubated at 37C for 5hr before transferring 23nL of test compounds dissolved in DMSO and positive control via Pintool station (Wako). The assay plates were incubated at 37C for 24hr. Then 5ul One-Glo assay reagent (Promega) was added to each plate by a Flying Reagent Dispenser (FRD, Aurora Discovery) and following 30 min incubation at room temperature, luciferase activity was quantified on a ViewLux plate reader (Perkin Elmer).
Potency is the fitted concentration of half-maximal effect.

Compound | Potency
O=C1C(O)=C(O)C(=O)C(O)=C1O | inactive
CNCCCCOc1ccccc1Cc1ccccc1 | inactive
OCc1cc(C(O)CNCCCCCCOCCCCc2ccccc2)ccc1O (stereo not given) | inactive
NCc1ccccc1Sc1ccccc1CO | inactive
CC(CSC(=O)c1ccccc1)C(=O)N1C[C@@H](Sc2ccccc2)C[C@H]1C(=O)O (stereo not given in full) | inactive
CCOCC(O)COc1ccc(NC(=O)CC[S+](C)C)cc1 (stereo not given) | inactive
COc1cc2c(cc1OC)C(C(C(=O)N(CCc1ccc(OC)c(OC)c1OC)CCc1ccc(OC)c(OC)c1OC)c1ccccc1)=NCC2 (stereo not given) | 7.94 µM (active)
CC(=O)NO | inactive
CN1CCN(C(c2ccccc2)c2ccccc2)CC1 | inactive
CNCCCN1c2ccccc2CCc2ccccc21 | inactive
C=C1C(=C/C=C2\CCC[C@]3(C)[C@@H]([C@H](C)/C=C/[C@@H](O)C4CC4)CC[C@@H]23)C[C@@H](O)C[C@@H]1O | inactive
CCOC(=O)c1cccnc1 | inactive
O=C1[C@H]2CCCC[C@H]2C(=O)N1CCCCN1CCN(c2nsc3ccccc23)CC1 | 12.6 µM (active)
CN(C)CCN(Cc1ccccc1)c1ccccn1 | inactive
CCCCC | inactive
COc1ccc(C(=O)N2CCN(CC(=O)N3CCOCC3)CC2)cc1 | inactive
C[N+]1(CC2COC(c3ccccc3)(C3CCCCC3)O2)CCCCC1 (stereo not given) | inactive
CCCCC1=NC2(CCCC2)C(=O)N1Cc1ccc(-c2ccccc2-c2nn[nH]n2)cc1 | inactive
Clc1ccc2c(c1)CCc1cccnc1C2=C1CCNCC1 | 14.1 µM (active)
CCN(CC)CCOC(=O)C(c1ccccc1)C1CCCCC1 (stereo not given) | 25.1 µM (active)

Compound | Potency
O=C(O)C(S)C(S)C(=O)O (stereo not given) | inactive
Nc1ccc(S(=O)(=O)Nc2ccccc2)cc1 | inactive
Nc1c(CC(=O)O)cccc1C(=O)c1ccc(Br)cc1 | inactive
OCCN1CCN(CCCN2c3ccccc3C=Cc3ccccc32)CC1 | 10 µM (active)
C[C@H]1C[C@H]2[C@@H]3CCC4=CC(=O)C=C[C@]4(C)[C@@]3(Cl)[C@@H](O)C[C@]2(C)[C@@]1(O)C(=O)CO | 11.2 µM (active)
Cc1ncc(CO)c(C=O)c1O | inactive
CN1CCC(=C2c3ccccc3Sc3ccccc32)CC1 | 14.1 µM (active)
O=C1OC(CN2CCOCC2)CN1/N=C/c1ccc([N+](=O)[O-])o1 (stereo not given) | inactive
CC(=O)[O][Al][O]C(C)=O | inactive
CC(=O)c1ccc2c(c1)N(CCCN(C)C)c1ccccc1S2 | inactive
C[N+](C)(C)CCOC(=O)CCC(=O)OCC[N+](C)(C)C | inactive
CC1(c2ccccc2)OC(C(=O)O)=CC1=O (stereo not given) | inactive
CC(=O)c1ccc2c(c1)N(CCCN1CCC(CCO)CC1)c1ccccc1S2 | inactive
CCCOC(C(=O)OC1CCN(C)CC1)(c1ccccc1)c1ccccc1 | 14.1 µM (active)
NCC(=O)CCC(=O)O | inactive
CCn1cc(C(=O)O)c(=O)c2cnc(N3CCNCC3)nc21 | inactive
c1ccc(CNCCNCc2ccccc2)cc1 | inactive
Cc1cccc(C)c1OCC(=O)N[C@@H](Cc1ccccc1)[C@@H](O)C[C@H](Cc1ccccc1)NC(=O)[C@H](C(C)C)N1CCCNC1=O | 3.98 µM (active)
CC(=O)OC[C@H]1O[C@@H](n2ncc(=O)[nH]c2=O)[C@H](OC(C)=O)[C@@H]1OC(C)=O | inactive
Cc1cccc(C)c1NC(=O)CN(CC(=O)O)CC(=O)O | inactive

From PubChem BioAssay (Tox21)
